# In the library only some 2.9% were active in any assay of this set; here they are far more common.
# PLCb3 inh = inhibitors of human phospholipase C beta3; inhibition, % at 12.2 µM; Q01970; Purified PLC-beta3, fluorogenic substrate, fluorescence; 0.18% of 370,000 active; in the data active = inhibition above about 11%;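 note: 0% = median of compound wells on plate and 100% = full blocker control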
# ADAM17 inh = inhibits human ADAM17 | P78536 | recombinant ADAM17, EDANS/DABCYL FRET peptide cleavage | inhibition, % at 6.95 µM | 0.83% of 370,000 active | AID 720648;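 active = inhibition above the mean of compounds lying between control limits plus 3 SD, set per campaign, cut at about 8.5% in these data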;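 note: 0% = DMSO-only wells as the low control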
# Target sequence (P78536 215-824 limits assumed): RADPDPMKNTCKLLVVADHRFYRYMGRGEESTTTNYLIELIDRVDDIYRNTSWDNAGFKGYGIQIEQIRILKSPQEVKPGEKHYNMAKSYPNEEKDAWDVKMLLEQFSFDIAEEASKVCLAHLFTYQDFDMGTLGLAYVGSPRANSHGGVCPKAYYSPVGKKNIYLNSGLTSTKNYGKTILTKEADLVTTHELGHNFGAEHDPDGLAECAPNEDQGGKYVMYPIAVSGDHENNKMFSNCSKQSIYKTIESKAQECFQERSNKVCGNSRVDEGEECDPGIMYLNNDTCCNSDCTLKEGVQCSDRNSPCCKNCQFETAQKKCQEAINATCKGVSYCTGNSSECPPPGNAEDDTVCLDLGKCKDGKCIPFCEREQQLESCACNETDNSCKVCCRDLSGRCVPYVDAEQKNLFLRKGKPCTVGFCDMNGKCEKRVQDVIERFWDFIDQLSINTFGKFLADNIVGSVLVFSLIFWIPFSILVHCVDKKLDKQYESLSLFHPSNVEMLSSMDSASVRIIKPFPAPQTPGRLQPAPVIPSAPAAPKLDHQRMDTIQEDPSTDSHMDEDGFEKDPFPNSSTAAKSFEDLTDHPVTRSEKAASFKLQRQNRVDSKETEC
# proKLK7 act = activators of human kallikrein-7 zymogen. purified proKLK7, EDANS-DABCYL substrate fluorescence; 100% is mature enzyme control, 0% vehicle. P49862. activation, % at 7 µM. 0.9% of 370,000 active. AID 652039;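 active = activation above the mean of all tested compounds plus 3 SD, computed per campaign excluding outliers beyond control limits, cut at about 13% in these data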
# ADAM10 inh = inhibitors of human ADAM10; O14672; recombinant ADAM10, EDANS/DABCYL FRET peptide cleavage, 3 h; inhibition, % at 7 µM; 0.62% of 370,000 active; AID 720582;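 active = inhibition above a per-campaign cutoff equal to the mean of compounds falling between control-based bounds plus 3 SD, cut at about 20% in these data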;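 note: 0% = DMSO wells while the 100% control is not disclosed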
# PLC-gamma1 inh = PLC-gamma1 (human) inhibition, primary screen; P19174; purified PLC-gamma1, fluorogenic substrate, fluorescence; inhibition, % at 12.2 µM; 0.84% of 370,000 active; in the data active = inhibition above about 9.5%
# proKLK7 act conf = proKLK7 activation, confirmation; shares compounds with proKLK7 act; 68% of 3,200 active; activation, % at 7 µM; purified proKLK7, EDANS-DABCYL substrate fluorescence; scaled: vehicle 0, mature enzyme 100; AID 686949;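 active = activation, as change over the incubation, above the mean of all tested compounds plus 3 SD, cut at about 13% in these data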
# EDANS interfere = optically interferes with EDANS-DABCYL signal, flagging KLK7 hits; 80% of 3,200 active; EDANS-DABCYL substrate fluorescence interference, no enzyme, 4 h; solvent 0%, active enzyme control 100%; AID 686952; activation, % at 7 µM; shares compounds with proKLK7 act;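 active = activation above the all-compound mean plus 3 SD, ignoring values outside control-based bounds, cut at about 4.8% in these data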;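 note: value is the 4 h activation minus the activation read at time zero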
# EDANS interf = EDANS fluorescence interference in dose response, no enzyme. EC50, µM. 20% of 250 active. EDANS-DABCYL peptide fluorescence interference. AID 720493. shares compounds with proKLK7 act;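 active = compounds that raise the fluorescence signal in this interference counterscreen, with EC50 at or below 10 µM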;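 note: intact quenched peptide substrate alone read at 355 nm excitation and 520 nm emission; signal is fluorescence gain from T0 to T4 after four hours at room temperature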
# The depositor's hits bear a star; i = inactive; · = no result given; ! = a repeat was not active.
SMILES,PLCb3 inh,ADAM17 inh,proKLK7 act,ADAM10 inh,PLC-gamma1 inh,proKLK7 act conf,EDANS interfere,others
CCN(C(=O)CSc1nnnn1-c1cc(C)ccc1OC)C1CCS(=O)(=O)C1 (stereo not given),3.1,0.9,-0.1,-0.5,1.7,·,·,
CC1=Nc2ccc(C)cc2/C1=C/c1c(N)n2oc(C)cc2nc1=O,-10.3,-18.8,47.9*!,-28.2,-8.5,24.7*,34.9*,
Cc1ccc(C)c(N2CCN(CCCNC(=O)Cn3cccc3C(=O)c3ccccc3)CC2)c1,-1.4,0.9,0.3,-7.7,4.2,·,·,
COc1ccc2c(=O)c3c(=O)n(Cc4ccco4)c(-c4ccco4)nc3oc2c1,-27.0,-7.5,-0.8,-21.6,-18.6,·,·,
Nc1cccc2c1C(=O)N(C(=O)c1ccc(Cl)c(S(=O)(=O)N3CCCCCC3)c1)C2=O,i,-85.4,17.9*,-267.7,i,217.2*,233.2*,
COc1ccc(C2Nc3ccccc3C(=O)N2NS(=O)(=O)c2ccccc2)cc1OC (stereo not given),-193.8,-81.9,16.7*,-240.8,-157.1,4.1,9.0*,
CN(C)CCNc1oc(/C=C/c2ccccc2)nc1C#N,i,i,97.8*,i,i,66.4*,69.5*,
COc1cc(C(=S)N2CCOCC2)ccc1OC(=O)c1ccc(Br)cc1,-3.4,4.1,0.7,0.5,4.5,·,·,
O=C1Nc2ccccc2O/C1=C\c1c(F)cccc1Cl,i,-317.0,17.2*,i,-467.7,-69.1,-54.0,
O=C(NCCCN1CCCC1=O)C1CCN(S(=O)(=O)c2ccc(F)cc2)CC1,-0.9,2.2,0.0,4.5,0.8,·,·,
CCN1C=C(C(=O)OC)C(c2cccc(C)c2)C(C(=O)OC)=C1,i,i,40.2*,i,i,-53.7,-50.8,
C[C@@H]1C(c2ccccc2)CC(=O)C(=O)C[C@@H]1C(=O)N1CCCC1 (stereo not given in full),1.0,-2.9,0.8,-6.2,-2.6,·,·,
COc1ccccc1N(CC(O)CN1CCCCC1)S(=O)(=O)c1ccc(C)cc1 (stereo not given),-0.6,0.3,-0.1,8.4,6.4,·,·,
C=CCNC(=O)/C(C#N)=C/c1c(N2CCN(c3cccc(Cl)c3)CC2)nc2c(C)cccn2c1=O,-91.0,-233.2,13.5*,i,-69.5,-2.6,32.9*,
CC(C)C(NC(=O)c1ccccc1)C(=O)OCC(=O)N1CCCCC1 (stereo not given),2.0,7.8,0.6,1.7,7.5,·,·,
CN1CCN(c2c(F)cc3c(=O)c(C(=O)O)cn4c3c2OCN4C)CC1,i,-126.8,60.1*,-350.6,i,20.5*,30.4*,
CC(=O)Nc1cc2c(cc1NC(=O)Cn1nc(-c3ccc(F)cc3)ccc1=O)OCCO2,-0.5,-3.1,-0.1,1.2,-1.8,·,·,
Cc1ccc(Sc2ncccc2[N+](=O)[O-])cc1,-9.2,-0.4,-1.1,-1.4,-3.6,·,·,
O=C(CSc1nc(N2CCOCC2)nc(N2CCOCC2)n1)Nc1ccccc1F,-9.8,-4.3,0.1,-6.7,3.4,·,·,
CC(C)CC(N)c1csc(NC(=O)Nc2ccccc2Cc2ccccc2)n1 (stereo not given),4.6,-2.1,-0.1,5.7,2.5,·,·,
Cc1ccc(S(=O)(=O)NCCC(=O)NCC(c2ccco2)N2CCCCC2)cc1C (stereo not given),-0.1,0.1,0.7,3.0,3.6,·,·,
S=C(NCCCCN(Cc1ccc(Cl)cc1)c1ccc(Br)cn1)NCCCc1cnc[nH]1,-0.9,0.0,-0.8,-0.8,10.2*,·,·,
Nc1nc(NCc2ccccc2)nc(NCc2ccccc2)c1[N+](=O)[O-],3.5,2.1,-0.4,-0.6,0.6,·,·,
CCc1cc2c(=O)c(-c3nc4ccccc4n3C)coc2c(CN2CCCCC2C)c1O (stereo not given),-389.7,-49.0,15.6*,-127.0,-322.0,8.4,14.7*,
O=C(NC1CCCc2ccccc21)c1ccc(CNc2c(N3CCOCC3)c(=O)c2=O)cc1 (stereo not given),0.6,0.2,-0.3,-0.9,1.3,·,·,
SMILES,PLCb3 inh,ADAM17 inh,proKLK7 act,ADAM10 inh,PLC-gamma1 inh,proKLK7 act conf,EDANS interfere,others
COc1ccc(C)cc1S(=O)(=O)Nc1cccc(-c2cn3cccnc3n2)c1,-365.3,-315.5,18.0*,i,-244.2,-18.0,-25.3,
CCC(c1nnnn1Cc1ccccc1)N1CCN(C/C=C/c2ccccc2)CC1 (stereo not given),-0.4,-0.9,0.9,-5.7,6.5,·,·,
COc1cc2c(cc1OC)CN(CC(=O)NC(=O)NCc1ccccc1)CC2,-200.3,-29.2,14.8*,-77.1,-116.7,3.1,4.4*,
CCOC(=O)c1cc2c(=O)n3ccccc3nc2n(CCCOC)c1=NC(=O)C(C)(C)C,i,i,22.0*,i,i,15.5*,14.9*,
Cc1cc(=O)oc2cc(NC(=S)NCc3ccccn3)ccc12,i,i,58.2*,i,i,37.7*,46.1*,
C=CC[C@@H](CC(=O)N[C@@H](CO)Cc1ccccc1)C(=O)N[C@@H](COC(=O)[C@H](CC=C)CC(=O)OC(C)(C)C)Cc1c[nH]c2ccccc12,-2.2,5.7,-0.5,8.0,1.9,·,·,
CN1c2ccccc2-c2nc3ccccc3n2C1c1ccccn1 (stereo not given),i,i,34.0*,i,i,7.0,3.1,
O=C(O)CCC(=O)NN1C(=O)c2ccccc2NC1c1ccco1 (stereo not given),-432.5,-225.8,14.7*,i,-315.4,49.1*,15.6*,EDANS interf=>69.5
CCn1c(=O)cc(SCC(=O)N(C)Cc2ccccc2)c2ccccc21,-3.6,-2.5,0.0,-22.1,2.0,·,·,
NC(=O)COC(=O)c1cccc(S(=O)(=O)N2CCCc3ccccc32)c1,-4.4,-3.7,0.0,-0.4,0.5,·,·,
CC(=O)c1ccc2c(c1)C1C=CCC1C(c1ccncc1)N2 (stereo not given),-62.1,-4.6,0.6,-7.9,-50.1,·,·,
Cc1nc2nc(-c3ccc(F)cc3)cn2nc1C,i,i,66.6*,i,i,68.7*,59.4*,
CC(=O)OCCCCCCCCCCC[N+]1(C)CCCCC1,0.3,2.9,-0.1,2.3,-2.1,·,·,
Cc1ccc(C)c(C2NC(=O)c3ccccc3N2)c1 (stereo not given),i,-398.3,36.2*,i,-426.1,23.6*,20.6*,
CC(=O)Nc1nc2ncccn2c1-c1ccc(C)cc1,i,-339.1,22.5*,i,i,48.5*,49.6*,
CN(C(=O)c1cnccn1)c1nnc(-c2cnccn2)s1,-139.6,-12.7,19.7*,-20.9,-117.4,37.6*,42.3*,
O=Cc1ccc(-c2cccs2)s1,i,i,47.0*,i,i,58.1*,67.3*,
COc1cc(C=NNc2ccc(S(=O)(=O)Nc3ccccc3C(=O)O)cc2[N+](=O)[O-])ccc1O,0.8,5.2,-0.7,12.4,-45.3,·,·,

# Screening results (PubChem BioAssay)
